Where “and” joins values, the source holds several entries; their conditions need not be identical. Equal values may be shown once. Inconclusive results are not listed. More than one record can exist for a structure, and the calls need not agree. Calls of active or inactive are those of the source. Rule for the calls: active = hit-call score of the fitted dose curve at least 0.9, where 1 is the maximum; inconclusive = response in the unintended direction; inactive = score below 0.9.
experiment: ACEA_ER_80hr: ACEA Biosciences xCELLigence Real-Time Cell Analysis on Estrogen Receptor Agonism for Proliferation (AID 2282667); details: T47D proliferation, impedance (xCELLigence), 80 h
Experimental: ACEA_ER is a cell-based, single-readout assay that uses T47D, a human breast cell line, with measurements taken at 80 hours after chemical dosing in a 96-well plate, although TO2 (mc0.srcf) used a 384-well plate. Differences in plate size can be ignored given data normalization.ACEA_ER_80hr is one of two assay component(s) measured or calculated from the ACEA_ER assay. It is designed to make measurements of real-time cell-growth kinetics, a form of growth reporter, as detected with electrical impedance signals by Real-Time Cell Electrode Sensor (RT-CES) technology.Data from the assay component ACEA_ER_80hr was analyzed into 1 assay endpoint. This assay endpoint, ACEA_ER_80hr_Positive, was analyzed in the positive analysis fitting direction relative to DMSO as the negative control and baseline of activity. Using a type of growth reporter, measures of the cells for gain-of-signal activity can be used to understand the signaling at the pathway-level as they relate to the gene ESR1. Furthermore, this assay endpoint can be referred to as a primary readout, because this assay has produced multiple assay endpoints where this one serves a signaling function. To generalize the intended target to other relatable targets, this assay endpoint is annotated to the nuclear receptor intended target family, where the subfamily is steroidal.
The xCELLigence system Multi-E-Plate stations were used to measure the time-dependent response to chemicals. Each compound was tested in an eight-point, 1:4 serial dilution series starting at a maximum final concentration of 100 uM. A maximum starting concentration of 0.5% DMSO was present in the 100 uM chemical samples and was diluted along with the test article dilution series. The screen was performed in biological duplicate using two separate, 96-well, E-Plates 96 for each dilution series (n = 2). Positive controls (MG132 and E2) and a negative control (assay media) were tested in quadruplicate on each testing plate. […] Reference compounds were tested with 8 concentrations with 1:5 serial dilutions. All screening was carried out by ACEA Biosciences, Inc. (San Diego, CA). T-47D cells purchased from ATCC were maintained in RPMI1640 media supplemented with 10% characterized fetal bovine serum (FBS). […] Cells were then detached and seeded in E-Plates 96 in assay medium. After overnight monitoring of growth once every hour, compounds were added to […] cells and remained in the medium until the end of the experiment. Cellular responses were then recorded once every 5 min for the first 5 h, and once every hour for an additional 100 h.

SMILES | AC50 | outcome
C[C@]12CCC(=O)C=C1CC[C@@H]1[C@@H]2CC[C@]2(C)C(=O)CC[C@@H]12 | 50 µM (active) and 9.92 µM (active) | –
C=CC(=O)NCNC(=O)C=C | – | inactive
O=S(=O)(O)C(F)(F)C(F)(F)C(F)(F)C(F)(F)C(F)(F)C(F)(F)F | – | inactive
CCOP(=S)(OCC)SCSC(C)(C)C | – | inactive
O=C(O)C(F)(F)C(F)(F)C(F)(F)C(F)(F)C(F)(F)C(F)(F)C(F)(F)C(F)(F)C(F)(F)F | – | inactive
N#Cc1ccc(N(CC(N)=O)CC(F)(F)F)cc1C(F)(F)F | – | inactive
O=C(O)C(F)(F)C(F)(F)C(F)(F)C(F)(F)C(F)(F)F | – | inactive
ClC1=C(Cl)[C@]2(Cl)[C@@H]3[C@H]4C[C@H]([C@@H]5O[C@H]45)[C@@H]3[C@@]1(Cl)C2(Cl)Cl | 50 µM (active) | –
CCC(=O)O[C@H]1CC[C@H]2[C@@H]3CCC4=CC(=O)CC[C@]4(C)[C@H]3CC[C@]12C | 176 nM (active) and 243 nM (active) and 917 nM (active) | –
CCCCCCOC(=O)c1ccccc1C(=O)OCCCCCC | – | inactive
Cc1cc2c3c(c1)C(c1ccccc1)=N[C@@H](NC(=O)c1ccncc1)C(=O)N3CC2 | – | inactive
Nc1ccc(-c2ccc(N)cc2)cc1 | – | inactive
Clc1ccc(Cl)cc1 | – | inactive
O=C(O)C(F)(F)C(F)(F)C(F)(F)C(F)(F)C(F)(F)C(F)(F)C(F)(F)C(F)(F)F | – | inactive
Clc1ccc(C(c2ccccc2Cl)C(Cl)(Cl)Cl)cc1 (stereo not given) | 393 nM (active) and 193 nM (active) | inactive
NS(=O)(=O)C(F)(F)C(F)(F)C(F)(F)C(F)(F)C(F)(F)C(F)(F)C(F)(F)C(F)(F)F | – | inactive
OCC(O)CO | – | inactive
c1cc2ccc3cccc4ccc(c1)c2c34 | – | inactive
Cc1ccccc1[N+](=O)[O-] | – | inactive
Oc1ccc(Cl)cc1Cl | – | inactive

SMILES | AC50 | outcome
CO/C=C(/C(=O)OC)c1ccccc1COc1cccc(C(F)(F)F)n1 | 20.2 µM (active) | –
CC(C)(O)C(=O)Nc1ccc([N+](=O)[O-])c(C(F)(F)F)c1 | 38.5 µM (active) and 68.7 µM (active) | –
ClC1=C(Cl)[C@]2(Cl)[C@@H]3[C@@H]4C[C@@H]([C@H]5O[C@@H]45)[C@@H]3[C@@]1(Cl)C2(Cl)Cl | 10.8 µM (active) | –
C=CC(N)=O | – | inactive
Oc1ccc(C(c2ccc(O)cc2)(C(F)(F)F)C(F)(F)F)cc1 | 102 nM (active) and 189 nM (active) and 262 nM (active) | –
Cc1cc(-c2ccc(N)c(C)c2)ccc1N | 27 µM (active) and 9.92 µM (active) | –
c1ccc(-c2ccccc2)cc1 | – | inactive
O=NN(c1ccccc1)c1ccccc1 | – | inactive
Cc1ccc(O)c(C)c1 | – | inactive
O=S(=O)(O)C(F)(F)C(F)(F)C(F)(F)C(F)(F)F | – | inactive
CCOC(=O)C(O)(c1ccc(Cl)cc1)c1ccc(Cl)cc1 | – | inactive
O=C(N[C@H]1CN2CCC1CC2)c1cc2ccoc2cn1 | – | inactive
Cc1cccc([N+](=O)[O-])c1 | – | inactive
C1CC2OC2CC1C1CO1 (stereo not given) | – | inactive
Nn1cnnc1 | 60.3 µM (active) | –
O=C(NC(=O)c1cc(F)c(F)cc1Cl)Nc1cc(F)ccc1N1CCC(C(=O)O)CC1 | – | inactive
Sc1ccccc1 | – | inactive
CC(C)C(=O)OCC(C)(C)C(OC(=O)C(C)C)C(C)C (stereo not given) | – | inactive
C[C@]12CCC(=O)C=C1CC[C@@H]1[C@@H]2CC[C@@]2(C)[C@H]1CC[C@]2(C)O | 45.5 nM (active) and 64.3 nM (active) and 5.3 µM (active) | –
